In all, about 360,000 compounds went through this assay and about 17,000 (4.7%) were called active. Another 5% or so got no clear call; they are omitted. Cut-off read from the data, not from the text of the source: active = activity change below about -50%; inconclusive = mostly about -30% to -49%; inactive = weaker than that. The entries come from a sample that favours actives as a whole.
Test: qHTS for Inhibitors of Inflammasome Signaling: IL-1-beta AlphaLISA Primary Screen
Settings: THP-1 LPS/ATP IL-1B secretion, 16 h; at 57.5 µM, active compounds read low
Method in brief: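 THP-1 cells pretreated 1 hr with compounds (up to 57.5 uM final), then stimulated with LPS (250 ng/mL final) plus ATP (1.25 mM final); secreted IL-1B measured by AlphaLISA after 16 hr, decreased signal indicating inhibition.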
With COc1cccc(C(O)Cc2nc3ccccc3n2C)c1OC (stereo not drawn) the activity change was 11.4% (inactive). In the case of NS(=O)(=O)c1ccc(CCNc2nc(C(F)(F)F)nc3ccccc23)cc1, the activity change was -29.6% (inactive). For Cc1cccc(C=CC(=O)c2ccc(Cl)cc2)c1, the activity change was -29.5% (inactive). For Cc1cc(N2CCN(c3ccc(F)cc3)CC2)n2ncnc2n1, the activity change was -4.74% (inactive). In the case of COc1cc2ccccc2cc1C(=O)N(CCN(C)C)c1nc2c(F)cccc2s1, the activity change was 14.7% (inactive). In the case of CCN(CC)CCNC(=O)c1ccc(NC(=O)c2c(F)cccc2Cl)cc1, the activity change was -73.3% (active). With COCCn1c(SCC(=O)Nc2ccc(F)cc2F)nc2c(c1=O)SCC2 the activity change was 18.2% (inactive). With Cc1ccc(S(=O)(=O)NCCC(=O)NC2CCN(Cc3ccccc3)CC2)cc1 the activity change was -11.3% (inactive). With O=C(COC(=O)Cc1ccc(Cl)cc1Cl)NCc1ccco1 the activity change was 0.688% (inactive). In the case of CN1OC[C@@H]2CN(C(=O)c3cccnc3)[C@H](c3ccc(N4CCCCC4)cc3)C[C@@H]21, the activity change was 3.15% (inactive). For CCCNC(=O)c1cc(C2CCCN(C(=O)c3ccc4c(c3)CCO4)C2)on1 (stereo not drawn), the activity change was 25.3% (inactive). With Cc1ccccc1CS(=O)(=O)CC1(O)CCN(C(=O)c2cccc(C(F)(F)F)c2)CC1 the activity change was 9.6% (inactive). With S=C(NC1CCCCC1)NN1CCOCC1 the activity change was 31.1% (inactive). For CCc1nc2ccc(C(=O)N3CCC(O)(Cc4ccccc4)CC3)cn2c1N(C)C(=O)Cc1ccccc1, the activity change was 1.17% (inactive). With COc1ccc(CCNC(=O)CN2C(=O)COc3ccc(S(=O)(=O)N4CCCC4)cc32)cc1OC the activity change was -11.4% (inactive). For CCOC(=O)[C@]12CCCC=C1N(Cc1ccc3c(c1)OCO3)C(=O)[C@H](CC(=O)NCc1cccs1)C2, the activity change was 0% (inactive). For CCCCCc1c(-c2cccc(Br)c2)ncn1CCc1ccccc1OC, the activity change was -27.9% (inactive). For NC1=CC(=O)C(=O)c2cccnc21, the activity change was -59.7% (active). For O=C(CN1C(=O)NC2(CCc3ccccc32)C1=O)NC1CCCCC1 (stereo not drawn), the activity change was -10.5% (inactive). For CN(C(=O)CN1C(=O)S/C(=C\c2ccccc2F)C1=O)C1CCS(=O)(=O)C1 (stereo not drawn), the activity change was -16.9% (inactive). In the case of COc1cc(CNC2CCCCC2)c(Br)cc1OC1CCCC1, the activity change was -64.3% (active). For CC(=O)C[C@@H]1OC[C@H](C)N1S(=O)(=O)c1ccc(C)cc1, the activity change was -13.9% (inactive). With O=C(CCCN1C(=O)/C(=C\c2ccccc2)SC1=S)Nc1ccccc1O the activity change was -71.6% (active). For Cc1ccc([C@H]2C[C@H](O)[C@@H](n3cc(COC(=O)c4ccccc4)nn3)CN2CC2CCCCC2)cc1, the activity change was -1.43% (inactive). For OC(COc1ccc2c(c1)CCC2)CN1CCN(c2cccc(Cl)c2)CC1 (stereo not drawn), the activity change was -64.8% (active). In the case of COc1ccc(/C=C/C(=O)c2ccc(NS(=O)(=O)c3ccc(C)cc3)cc2)cc1O, the activity change was -103% (active). With CCOC(=O)CNc1nc(Cl)nc(Nc2ccccc2)n1 the activity change was -67.7% (active). With Cc1nn(C)cc1S(=O)(=O)N1CCN(c2ccc(F)cc2)CC1 the activity change was 1.55% (inactive). For CCN(C[C@H]1N[C@@](Cc2ccccc2)(C(=O)OC)[C@H]2C(=O)N(Cc3ccccc3)C(=O)[C@@H]12)C(=O)c1ccc(C)cc1, the activity change was -54.1% (active). For OC(c1ccc(F)cc1)c1ncc(-c2cccc(C(F)(F)F)c2)[nH]1 (stereo not drawn), the activity change was -20.2% (inactive). For CCC(C)C1(C2CCCC2)NC(=O)NC1=O (stereo not drawn), the activity change was -5.19% (inactive). In the case of Cc1nc(N2CCC(C)CC2)c2c(C)c(C(=O)Nc3cc(F)ccc3C)sc2n1, the activity change was -93.6% (active). In the case of O=C(Nc1cc(F)ccc1F)c1ccc2c(=O)n3c(nc2c1)CCC3, the activity change was -13.9% (inactive). For O=C(/C=C\c1ccc2c(c1)OCO2)NC1(C(=O)Nc2ccc3c(c2)OCCO3)CCCCC1, the activity change was -1.03% (inactive). With Cc1cccc(OP(=O)(Nc2c(C)n(C)n(-c3ccccc3)c2=O)Oc2cccc(C)c2)c1 the activity change was -27.9% (inactive). In the case of Cn1c(CCNS(=O)(=O)c2ccc(F)cc2)nnc1SCc1cccnc1, the activity change was 22.3% (inactive). For COc1ccc(NC(=O)C(=O)NCC(=O)Nc2cccc(C(F)(F)F)c2)cc1, the activity change was 10.7% (inactive). In the case of C[C@H]1NS(=O)(=O)c2cc(Cl)ccc2O[C@@H]1c1ccccc1, the activity change was 51.9% (inactive). For c1ccc2c(CCN3CCNC[C@H]3Cc3cccc4ccccc34)cccc2c1, the activity change was -12.9% (inactive). In the case of N#Cc1cccc(NC(=O)COC(=O)c2ccccc2C(=O)c2ccc(Cl)c([N+](=O)[O-])c2)c1, the activity change was -112% (active). In the case of COc1ccc(CCC(=O)Nc2ccc(Cl)c(S(=O)(=O)N3CCOCC3)c2)cc1OC, the activity change was -24.7% (inactive). In the case of O=C(Cc1ccccc1)Nc1cccc(NC(=O)c2ccccc2)c1, the activity change was -19.5% (inactive). With CCCCNc1nc2c(c(=O)[nH]c(=O)n2C)n1CCOc1ccccc1 the activity change was 26.9% (inactive). In the case of CCCCCCNS(=O)(=O)c1ccccc1Br, the activity change was 14% (inactive). With Cc1ccc(Cn2c(C)nc3c(c2=O)c2nc4ccccc4nc2n3Cc2ccco2)cc1 the activity change was -83.5% (active). In the case of CCOC(=O)N1CCN(C(=O)C[C@@H]2C[C@@]3(C(=O)OC)CCCCC=C3N(CCC3=CCCCC3)C2=O)CC1, the activity change was -20.9% (inactive). With O=C(Nc1ccc(F)cc1)Nc1nnc([C@H]2C[C@H](O)[C@@H](CO)O2)s1 the activity change was -12.8% (inactive). In the case of CN(C)C1CN(Cc2cn(Cc3ccccc3)nn2)S(=O)(=O)C1 (stereo not drawn), the activity change was -13.3% (inactive). In the case of COc1cccc(C(=O)Nc2ccc3nc4n(c(=O)c3c2)CCCCC4)c1, the activity change was 5.21% (inactive). With COc1ccc(-c2coc3c(C(=O)NC(C)C)cccc23)c(C)c1 the activity change was -10.6% (inactive). With O=C(NCc1ccccc1)c1onc(CSc2nc3ccccc3[nH]2)c1C(=O)NCc1ccccc1 the activity change was -5.65% (inactive). With CCC(CO)Oc1cc(NC(=O)c2cccc3ccccc23)c2ncn(C(C)C)c2c1 (stereo not drawn) the activity change was -67.6% (active). For COc1ccc(/C=C/C(=O)NC(=S)N2CCCC(C(N)=O)C2)cc1 (stereo not drawn), the activity change was -22.6% (inactive). With O=[N+]([O-])c1ccccc1/C=C/CN1CCC(O)CC1 the activity change was 7.25% (inactive). In the case of COc1ccc(CCCNC(=O)C2Cc3c(-c4cccc(C(N)=O)c4)ccnc3O2)cc1 (stereo not drawn), the activity change was 34.7% (inactive). With CCc1nc2c(=O)[nH]cnc2o1 the activity change was -0.15% (inactive). With Cc1ccc(CNC(=O)C2CCN(S(=O)(=O)c3ccc4nc5c(c(C(=O)O)c4c3)CC(C)CC5)CC2)cc1 (stereo not drawn) the activity change was 1.65% (inactive). In the case of CCOC(=O)c1cc(-c2sc(NC(=O)c3ccccc3)nc2C)n(CCO)n1, the activity change was -3.33% (inactive). With CN1C(=O)C(CC(=O)Nc2ccccc2)S/C1=N/c1nccs1 (stereo not drawn) the activity change was -2.9% (inactive). For O=S(=O)(Cc1cc(Cl)nc(-c2cccnc2)n1)c1ccccc1, the activity change was -98.6% (active). For O=C(NC(=O)c1cc(OCC(F)(F)F)ccc1OCC(F)(F)F)Nc1ccccc1, the activity change was -63.5% (active). For CC(=O)c1cccc(-c2cnc3c(NC=O)cc(-c4ccccc4Oc4ccccc4)cn23)c1, the activity change was 98.2% (inactive). In the case of Cc1c(C(=O)NCC2CC2)sc(=O)n1Cc1cccc(F)c1, the activity change was -16.4% (inactive). For CNC(=O)N1c2ccccc2C=Cc2ccccc21, the activity change was 0% (inactive). With Cc1ccc(S(=O)(=O)n2oc(=O)c(C3CCCCC3)c2N)cc1 the activity change was -0.476% (inactive). With O=C1c2ccccc2C(=O)C1C(=O)C1CC1 the activity change was 8.56% (inactive). With COc1cc(N/C=C2\CC(=O)NC(C)=C2C#N)cc(OC)c1OC the activity change was 18.8% (inactive). With CCOC(=O)[C@]12CCC=C1N(CCC1=CCCCC1)C(=O)[C@H](CC(=O)NCc1ccc(C)o1)C2 the activity change was 13.9% (inactive). For CN(C)c1ccc(Nc2c3c4c(cccc4n(C)c2=O)C(=O)c2ccccc2-3)cc1, the activity change was -11.1% (inactive). With FC(F)(F)c1cccc(NC(=S)Nc2cccc(Cl)c2)c1 the activity change was -14.7% (inactive). With Cc1nc2ccccc2c(C(=O)O)c1-c1ccccn1 the activity change was 12.8% (inactive). For CSCC[C@H](NC(=O)NCCc1ccc(F)cc1)C(=O)O, the activity change was 3.5% (inactive). With COc1cc(C)c(CN2CCN(C(=O)CCC(=O)c3ccc(C)s3)CC2)cc1OC the activity change was -4.16% (inactive). In the case of CN(Cc1c(F)cccc1Cl)C(=O)COC(=O)Cn1cnc2ccccc2c1=O, the activity change was 12.8% (inactive). With CN(C)CCCN1C(=O)CSC1c1ccc([N+](=O)[O-])cc1 (stereo not drawn) the activity change was 36.5% (inactive). With Cc1ccc(Sc2ccc(NC(=O)c3ccc(F)cc3)cc2C#N)cc1 the activity change was 10.9% (inactive). For Cc1onc(-c2c(F)cccc2Cl)c1C(=O)Nc1cccc(S(=O)(=O)N2CCCCC2)c1, the activity change was -19.9% (inactive). In the case of CCn1c(=N)n(CC(=O)c2cccc(OC)c2)c2ccccc21, the activity change was -63% (active). For O=C(NC1CC1)C(Cc1ccccc1)NS(=O)(=O)c1ccccc1F (stereo not drawn), the activity change was 20.4% (inactive). With CC1(C(=O)NS(=O)(=O)c2ccc(Cl)cc2)CCN1C(=O)CC1CCCC1 (stereo not drawn) the activity change was 24.4% (inactive). For CC1=C(C(=O)N(C)C)CC(CC(=O)NCCc2ccccn2)C(=O)N1CCC1=CCCCC1 (stereo not drawn), the activity change was -20.1% (inactive). In the case of COc1cc(CNc2ncnc3c2ncn3[C@H]2CN(Cc3cccs3)C[C@@H](CO)O2)cc(OC)c1OC, the activity change was 0.705% (inactive). With Nc1nc(NC(=O)/C=C/c2ccc(F)cc2)nn1-c1ccccc1 the activity change was -2.85% (inactive). In the case of C[C@H](O)[C@@H]1C(=O)N2CCc3c([nH]c4ccccc34)[C@@H]2C[C@@H]1N(C)C(=O)Nc1ccc(F)cc1, the activity change was -16.5% (inactive). In the case of Cc1cccc(C)c1NC(=O)C(c1cccc(F)c1)N1CCN(C)CC1 (stereo not drawn), the activity change was -18.5% (inactive). In the case of COc1ccccc1/C=C1\SC(=O)N(CCC(=O)N(C)C2CCS(=O)(=O)C2)C1=O (stereo not drawn), the activity change was -15.1% (inactive). For CC(C)C[C@H](NC(=O)N1CC(=O)Nc2ccccc21)C(=O)N[C@H](Cc1ccccc1)C(=O)O, the activity change was 4.57% (inactive). With CCOc1ccc2[nH]c(=O)c(CN(Cc3nnnn3CCc3ccccc3)CC3CCCO3)cc2c1 (stereo not drawn) the activity change was -29.1% (inactive). In the case of OC(c1ccc(Cl)cc1)c1ncc(-c2ccc(Cl)cc2)[nH]1 (stereo not drawn), the activity change was -2.78% (inactive). With C#CCOCCOCCOCCNc1nc(N2CCN(C(=O)CCCCCCCCCCNC(=O)Cn3cc(CCCCCN)nn3)CC2)nc(N2CCN(C(=O)CCCCCCCCCCNC(=O)[C@H](CO)n3cc(CCCSC)nn3)CC2)n1 the activity change was -72.1% (active). For CCCCCc1c(Cc2ccccc2)ncn1CCc1ccccc1OC, the activity change was -55.8% (active). With CCOC(=O)[C@H]1[C@H]2COc3ccc(Br)cc3[C@@H]2N2C(=O)CN(C)C(=O)[C@@]12C the activity change was 19.3% (inactive). For COC(=O)c1ccc(NC(=O)c2ccccc2NS(=O)(=O)c2ccccc2)cc1, the activity change was -61.7% (active).

— PubChem BioAssay AID743279 (National Center for Advancing Translational Sciences (NCATS), 2014)
% is set by controls: 0 for no effect and ±100 for the full control effect.
